Compound activity from PubChem BioAssay.
An excerpt weighted towards active compounds, which were near 11% of everything screened.
HPGD block – blocks human HPGD enzyme activity; purified HPGD, NADH fluorescence kinetic, PGE2 substrate; AID 894; Potency, µM, usual class: inhibitors; P15428; 150,000 compounds, 4.3% hits
Target sequence (P15428 whole entry, looked up): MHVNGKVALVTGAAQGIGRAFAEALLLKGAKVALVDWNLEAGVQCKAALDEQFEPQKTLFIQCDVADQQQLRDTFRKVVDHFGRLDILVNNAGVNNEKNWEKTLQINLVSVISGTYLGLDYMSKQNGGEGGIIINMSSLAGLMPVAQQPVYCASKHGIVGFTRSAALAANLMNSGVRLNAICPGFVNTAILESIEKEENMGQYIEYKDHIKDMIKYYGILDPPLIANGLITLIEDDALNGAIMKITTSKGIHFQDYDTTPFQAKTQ
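NADH formation kinetics: reaction with 30 uM PGE2 and 1 mM NAD+ (final), 20 nM enzyme, Tris-HCl pH 8 with Tween 20, after 15 min compound preincubation at room temperature. Fluorescence change, last versus first of five reads.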
PNC inhibitor – blocks assembly of the perinucleolar compartment | PC3M PTB-GFP, PNC prevalence imaging, 16 h; active compounds read low | 140,000 compounds, 3.1% hits | activity change (PNC), negative = inhibition, % at 10 µM;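 active means readout at or below -70, meaning at least 70% loss of cells showing the perinucleolar compartment, a nuclear body marking cancer cells; inconclusive means readout between -30 and a set limit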
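PC3M cells stably expressing PTB-GFP, 750–1000 cells/well, treated 16 h at 37 °C with compound (23 nl of library stock), in duplicate. After paraformaldehyde fixation and Hoechst stain, imaged at 20x; PNC prevalence scored by image analysis.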
NPSR antagonist – neuropeptide S receptor (human) antagonism, cAMP; CHO-NPSR cells, cAMP TR-FRET, antagonist mode; AID 1461; Potency, µM (doses to about 38.3 µM), most hits filed as inhibitors; 220,000 compounds, 1% hits; Q6W5P4; active means well fitted curve in the direction sought with a large enough effect; inconclusive means small, poorly fitted or top-dose-only effect, or another doubt; inactive means no such curve, though single readings can be large; an effect the other way counts as inactive or inconclusive; further: nearly all actives have a fitted effect of over 50% in size
ALDH1A1 block – blocks purified human ALDH1A1 activity. P00352. Purified ALDH1A1, NADH fluorescence, propionaldehyde substrate. Potency, µM (series often up to 75.3 µM), usual class: inhibitors. 220,000 compounds, 7.3% hits. AID 1030
IMPase cell inh – membrane-permeable compound that blocks inositol monophosphatase; AID 901; 120,000 tested, under 10 active; P97697; inhibition (IP1 accumulation), % at 46.1 µM; CHO-M1 cells, IP1 accumulation, HTRF TR-FRET ratio; active means well fitted curve in the direction sought with a large enough effect in the signal ratio, not every such curve was filed as active; inconclusive means small, poorly fitted or top-dose-only effect, or a change in a side signal; inactive means no such curve, though single readings can be large or run the other way; the % refers to the signal ratio;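 further: cells stimulated with carbachol in lithium chloride buffer; higher means more IMPase inhibition seen as more IP1 and lower FRET ratio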
Target sequence (P97697 whole entry, looked up): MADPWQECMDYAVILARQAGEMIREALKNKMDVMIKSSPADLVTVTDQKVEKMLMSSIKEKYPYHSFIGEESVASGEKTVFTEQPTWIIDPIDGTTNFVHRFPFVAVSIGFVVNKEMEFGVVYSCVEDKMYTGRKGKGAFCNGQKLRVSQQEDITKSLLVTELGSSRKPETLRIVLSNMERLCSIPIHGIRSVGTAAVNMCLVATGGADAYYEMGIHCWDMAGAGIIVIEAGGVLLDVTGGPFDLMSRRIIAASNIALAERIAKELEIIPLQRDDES
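CHO-M1 cells (CHO stably expressing M1 receptor), compound up to 46 uM final, stimulated with carbachol (50 uM as added) in buffer with 50mM LiCl, pH 7.4, 30 min at 37C. Cytosolic IP1 read by TR-FRET; AC50 from Hill fits.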
IMPase Li inh – IMPase inhibition in cells with lithium potentiation; Potency, µM (doses to about 59.4 µM), hits mostly inhibitors; AID 1457; CHO-M1 cells, IP1 TR-FRET (IP-One), carbachol + lithium; 210,000 compounds, 0.35% hits; active means well fitted curve in the direction sought with a large enough effect; inconclusive means small, poorly fitted or top-dose-only effect, or another doubt; inactive means no such curve, though single readings can be large; an effect the other way counts as inactive or inconclusive;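 further: IP1 builds up when IMPase is blocked and the TR-FRET signal falls; nearly all actives have a fitted effect of over 50% in size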
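Readout is a homogeneous TR-FRET IP1 immunoassay (Ex 320, Em 665 and 620), where raised cytosolic IP1 lowers signal. Cells were CHO-M1 treated 30 min at 37C with test compounds plus a little lithium; AC50 values came from Hill-equation fitting.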
Each line names hits and unclear results; the compound was inactive in the other large screens. Unless noted, the call rests on the fitted dose curve; in most records, active means well fitted inhibition curve with a large enough effect (not every such curve was filed as active); inconclusive means small, poorly fitted or top-dose-only effect, or another doubt; inactive means no such curve, though single readings can be large or run the other way.

Cc1ccc(S(=O)(=O)N/N=c2\sc3ccccc3n2C)cc1	none
COc1ccc(N2C(=O)C3C(c4ccc(C(=O)O)cc4)NC(Cc4ccccc4)(C(=O)O)C3C2=O)c([N+](=O)[O-])c1 (centres undefined)	ALDH1A1 block 11.2µM (no result: HPGD block, PNC inhibitor, IMPase cell inh)
Cc1ccc(Cn2c(=O)n(-c3ccccc3)c(=O)c3ccc(C(=O)NCc4ccco4)cc32)cc1	none (no result: IMPase cell inh)
Cc1ccnc(NC(=O)CCC(=O)N(CC(=O)NCCc2ccccc2)Cc2ccco2)c1	ALDH1A1 block 7.9µM
CCN(CC)c1ccc(NC(=O)c2ccccc2)cc1S(=O)(=O)Nc1ccccc1OC	HPGD block 1.78µM, PNC inhibitor inconclusive, ALDH1A1 block 1µM (no result: IMPase cell inh)
Cc1ccc(S(=O)(=O)/N=C(\N)Nc2nc(C)c3cc(C)c(C)cc3n2)cc1	PNC inhibitor inconclusive
CCN(CC(=O)Nc1sc2c(c1C#N)CCC(C)C2)Cc1nc2ccccc2c(=O)[nH]1 (centres undefined)	ALDH1A1 block 25µM (no result: HPGD block, PNC inhibitor, IMPase cell inh)
COC(CC(=O)NNC(=S)Nc1ccccc1)OC	none (no result: HPGD block, PNC inhibitor, IMPase cell inh)
O=C1CCC(=O)N1CC1CC2CCC1C2 (centres undefined)	none (no result: HPGD block, PNC inhibitor, ALDH1A1 block, IMPase cell inh, IMPase Li inh)
Cc1ccc(Cn2nnc3c(=O)[nH]c(C4CCN(S(=O)(=O)c5ccc(F)cc5)CC4)nc32)cc1	none
c1ccc(-c2cccc(-c3ccccn3)n2)nc1	none
CCCCC(CC)COC(=O)CCCCC(=O)OCC(CC)CCCC (centres undefined)	none (no result: PNC inhibitor, NPSR antagonist, IMPase cell inh)
CC(=O)c1c(C)[nH]c(C(=O)N(C)C(c2ccccc2)c2ccccc2)c1C	ALDH1A1 block 17.8µM (no result: HPGD block, PNC inhibitor, IMPase cell inh)
O=C(Nc1ccc(Oc2ccccc2)cc1)C1CC1	none (no result: HPGD block, PNC inhibitor, IMPase cell inh)
CC(C)OP(=O)(OC(C)C)C1(O)C(=O)Nc2ccc(Br)cc21 (centres undefined)	ALDH1A1 block inconclusive
O=C(Nc1cccnc1)c1ccc(COc2cc(Cl)ccc2Cl)o1	HPGD block inconclusive
COC(=O)CSc1nc(N)c(NC(=O)c2ccc(OC)c(OC)c2)c(=O)[nH]1	PNC inhibitor inconclusive
O=C(/C=C/c1ccccc1F)c1cccc([N+](=O)[O-])c1	ALDH1A1 block inconclusive (no result: IMPase cell inh)
CCn1c(=O)c(-[n+]2ccccc2)c(O)c2ccccc21	ALDH1A1 block 25.1µM
CCCOc1ccc(N2C(=O)CC(SCCN)C2=O)cc1 (centres undefined)	ALDH1A1 block 0.224µM
Cc1ccc(Nc2ccc(C(=O)N3CCCC3)cn2)c(C)c1	HPGD block 2.2µM
CCOC(=O)CCNC(=O)c1ccccc1Br	HPGD block 17.8µM
CCN(CC)S(=O)(=O)c1ccc(NC2c3ccccc3C(=O)N2CCN2CCOCC2)cc1 (centres undefined)	ALDH1A1 block 0.2µM
CCOC(=O)C1(CCCc2ccccc2)CCN(C(=O)c2ocnc2C)CC1	ALDH1A1 block 0.89µM (no result: HPGD block, PNC inhibitor, IMPase cell inh)
CC(C)Oc1ccc(C2c3c(oc4ccccc4c3=O)C(=O)N2CCCN2CCOCC2)cc1 (centres undefined)	ALDH1A1 block 8.9µM
O=C(O)c1cccc(NC(=S)NCc2ccccc2)c1	none (no result: HPGD block, PNC inhibitor, IMPase cell inh)
C[C@H](O)C(=O)Nc1c(I)c(C(=O)NC(CO)CO)c(I)c(C(=O)NC(CO)CO)c1I	none (no result: PNC inhibitor, NPSR antagonist)
COc1ccccc1NC1=C(N2CCCCC2)C(=O)c2ccccc2C1=O	PNC inhibitor -85, ALDH1A1 block 10µM
CC(C)CC1C(C#N)=C(N)Oc2n[nH]c(-c3ccccc3)c21 (centres undefined)	PNC inhibitor -100, ALDH1A1 block inconclusive
Cc1occc1C(=O)Nc1ccc2c(c1)OCCO2	HPGD block 15.8µM, ALDH1A1 block 12.6µM, IMPase cell inh inconclusive
CCCCNC(=O)c1ccccc1Cl	HPGD block 8.91µM
CN(C)c1ccc(NC(=O)CSCc2nc3c(nnn3Cc3ccc(F)cc3)c(=O)[nH]2)cc1	HPGD block 22.4µM, NPSR antagonist inconclusive, ALDH1A1 block 10µM
Cc1cc(C)c2cc(CN(CCO)Cc3nnnn3Cc3ccc(F)cc3)c(=O)[nH]c2c1	ALDH1A1 block 13µM
CN1CCN(C(=O)c2ccccc2N(Cc2ccccc2)S(=O)(=O)c2ccccc2)CC1	none
CC(=O)NC1C(=O)N=C(SCC(=O)NC2CCCCC2)NC1=O (centres undefined)	ALDH1A1 block inconclusive
